# Assay results reported in PubChem BioAssay.
# A number with no mark means an inactive call. The rule behind the calls is not given here.
# Target: Pantothenate synthetase (Mycobacterium tuberculosis (strain ATCC 25618 / H37Rv)) (UniProt P9WIL5)
# Assay: Coupled enzyme confirmation of inhibitors against recombinant Mtb PanC (AID 375);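 note: 0% = full reaction with vehicle and 100% = no enzyme background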
# Settings: coupled enzyme assay; at 10 µM, active compounds read high
# Sequence of Pantothenate synthetase (Mycobacterium tuberculosis (strain ATCC 25618 / H37Rv)) (P9WIL5 whole entry, looked up): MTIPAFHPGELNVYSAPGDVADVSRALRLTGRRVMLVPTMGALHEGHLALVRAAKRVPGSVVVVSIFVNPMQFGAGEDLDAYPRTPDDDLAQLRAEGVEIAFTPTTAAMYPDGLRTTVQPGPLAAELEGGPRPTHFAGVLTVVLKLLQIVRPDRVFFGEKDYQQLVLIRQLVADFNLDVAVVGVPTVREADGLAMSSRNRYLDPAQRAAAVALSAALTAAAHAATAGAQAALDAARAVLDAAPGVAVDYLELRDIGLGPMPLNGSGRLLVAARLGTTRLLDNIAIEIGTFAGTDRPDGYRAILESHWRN
row,SMILES,inhibition [%]
1,CCOC(=O)C(C)n1cnc2c(nnn2Cc2ccc(C)cc2)c1=O (stereo not drawn),0
2,CC(=O)Nc1ccc(OCC(O)Cn2nc(C)nc2C)cc1 (stereo not drawn),4
3,CC(C)NC(=O)CSc1nnc(-c2ccc(C(C)(C)C)cc2)n1C,1
4,CCCCC[C@H](O)/C=C/C1=C(CCCCCCC(=O)O)C(=O)CC1,0
5,CC(=O)N1CCN=C1SCc1c(F)cccc1Cl,2
6,CC1(C)Cc2noc(N)c2C(C)(C)N1O,0
7,CCn1c(Cc2ccccc2)nnc1SCC(=O)Nc1ccc(N2CCOCC2)c(Cl)c1,6
8,CN(C)C(=O)COc1ccc2cc(-c3ccccc3)c(=O)oc2c1,1
9,CCCn1c(=N)n(CCOc2ccc(OC)cc2)c2ccccc21,0
10,Cc1ccc(C(=O)N2CCCC(c3nc4c(nnn4Cc4ccccc4)c(=O)[nH]3)C2)cc1 (stereo not drawn),1
11,COc1cc(C(=O)N2CCC(NC(=O)C(Cc3ccc(C)cc3)NC(C)=O)CC2)cc(OC)c1OC (stereo not drawn),3
12,CC(=O)Nc1ccc(-c2cc3ccccc3o2)cc1,8
13,COc1cccc2cc(C(=O)OC3CCN(C)CC3)c(=O)oc12,9
14,COC(=O)c1cc(Oc2ccc(C(=O)OC)cc2N)cc(C(=O)OC)c1,0
15,O=C(CCN1CCOCC1)Nc1cccc(Br)c1,10
16,CC(=O)Oc1cc(C(C)C)c(OCCN(C)C)cc1C,11
17,Clc1ccc(Nc2ncnc3c2cnn3-c2ccccc2)cc1,6
18,CC(Oc1ccccc1)C(=O)Nc1ccc(S(=O)(=O)NCC2CCCO2)cc1 (stereo not drawn),1
19,Cc1nnc(SCCn2c(N3CCC(Cc4ccccc4)CC3)nc3c2c(=O)[nH]c(=O)n3C)s1,2
20,O=C(Nc1ccccn1)N1CCOCC1,4
21,CCOC(=O)c1sc(NC(=O)CSc2nc3c(cc2C#N)CCC3)c(C#N)c1C,10
22,CCOC(=O)c1cn(CC)c2cc(N3CCOCC3)c(F)cc2c1=O,0
23,CCSc1oc(-c2ccco2)nc1S(=O)(=O)c1ccccc1,0
24,CCOC(=O)/C(C#N)=C1\Nc2ccccc2N=C1N(CC(C)C)CC(C)C,6
25,O=c1cc(NCc2ccccc2)nc2n1CCCS2,0
26,O=C(CSc1ncnc2c1oc1ccccc12)NCc1ccco1,6

row,SMILES,inhibition [%]
1,O=C(c1ncn[nH]1)N1CCN(c2nc(-c3ccccc3)cs2)CC1,5
2,Cn1c(=O)c2c(nc(CN3CCN(Cc4ccccc4)CC3)n2Cc2cccc(Cl)c2)n(C)c1=O,0
3,COc1ccccc1NC(=O)NC(N)=O,0
4,N#CCCn1ccc(NC(=O)c2ccc(Cl)cc2)n1,0
5,Cc1cc(NC(=O)C23CCC(C)(C(=O)O2)C3(C)C)no1 (stereo not drawn),1
6,COc1cc2c(OC)cccc2cc1C(=O)O,0
7,CCOC(=O)c1sc2nc(SCC(=O)NCc3ccco3)n(Cc3ccccc3)c(=O)c2c1C,0
8,COC(=O)c1nnn(-c2ccccc2)c1N,4
9,O=S(=O)(NC1CCCC1)c1ccccc1Cl,0
10,CCCCNC(=O)c1nc2ncc(Br)cn2n1,2
11,N#C/C(=C(/O)COC(=O)CCC1CCCCC1)c1nc2ccccc2[nH]1,6
12,Cc1cc(N2C(=O)C(=O)/C(=C(/O)c3ccc(F)cc3)C2c2ccc(F)cc2)no1 (stereo not drawn),0
13,COC(=O)c1ccccc1S(=O)(=O)NC(=O)c1ccccc1,0
14,CC(C)=CC(=O)OCC(=O)NC(=O)NC(C)(C)C,0
15,Cc1nc(N2CCc3ccccc32)[nH]c(=O)c1CCC(C)C,0
16,Cn1c(=O)c2c3c(sc2n2c(SCC(=O)c4ccc(Cl)cc4)nnc12)COC(C)(C)C3,0
17,COc1ccc(OC)c(S(=O)(=O)N2c3ccccc3CC2C)c1 (stereo not drawn),0
18,COc1ccc(-n2ncc3c(NCCCN4CCOCC4)ncnc32)cc1,6
19,Fc1ccc(-c2csc3nnc(SCc4cccnc4)n23)cc1,0
20,COc1cccc(CNC(=O)C2CCN(S(=O)(=O)c3ccc(F)cc3)CC2)c1,8
21,CCOCCCn1c(=NC(C)=O)c(C(=O)OCC)cc2c(=O)n3ccccc3nc21,0
22,CC(C)OC(=O)CSc1nnc(-c2ccc(O)cc2)n1Cc1ccccc1,0
23,O=C1CCC(c2ccccc2)N1C(=O)c1cccnc1 (stereo not drawn),0
24,COc1ccc(S(=O)(=O)Nc2ccc(Cl)cn2)c(C)c1C,1
25,Cc1ccc2c(C(=O)CN3CCSCC3)c(C)[nH]c2c1,0
26,CCOc1ccccc1NC(=O)C1CCCN1C(=O)OCc1ccccc1 (stereo not drawn),0

row,SMILES,inhibition [%]
1,CC1CCN(CCCNC(=O)c2coc3nc4ccccc4nc23)CC1,1
2,CC1CCCCN1S(=O)(=O)c1ccc(NC(=O)c2cccs2)cc1 (stereo not drawn),0
3,CC1=C(C(=O)OC(C)C)C(c2cccc(F)c2)n2ncnc2N1 (stereo not drawn),2
4,O=C(Nc1cccnc1)Nc1ccc(F)c(Cl)c1,0
5,N#Cc1c(N2C(=O)C3C4C=CC(C4)C3C2=O)sc2c1CCC2 (stereo not drawn),0
6,N#Cc1nc(-c2cccs2)oc1NCCc1ccccc1,0
7,CC(C)Cn1c(N)c(C(=O)NCc2cccs2)c2nc3ccccc3nc21,1
8,CC(=O)c1cccc(S(=O)(=O)N2CCC(n3nnc4cc(F)ccc43)CC2)c1,0
9,CCOC(=O)c1c(C)oc2c1c(C=NCc1ccccn1)c(O)c1ccccc12,3
10,O=c1c2ccccc2nnn1CSc1nc2cc(Cl)ccc2c(=O)n1Cc1ccco1,7
11,COc1ccc(C(C(C(=O)c2cccs2)N2CCOCC2)N2CCOCC2)cc1OC (stereo not drawn),0
12,Cc1cc(C(=O)Nc2ccccc2C#N)n(-c2ccccc2)n1,0
13,CCOc1ccccc1N1CCN(S(=O)(=O)c2cccc3nsnc23)CC1,0
14,c1cc2c(cc1C1CCCN1)OCCCO2 (stereo not drawn),2
15,O=C(Cn1nc(Cc2cccnc2)c2ccccc2c1=O)Nc1ccc2c(c1)OCO2,0
16,CCc1ccc(NC(=O)C2CC(=O)N(C(C)C)C2)cc1 (stereo not drawn),0
17,Cc1nc(NC2=NCN(CC3CCCO3)CN2)nc2ccccc12 (stereo not drawn),0
18,CC(C)c1ccc(NC(=O)CCNS(=O)(=O)c2cccc3nonc23)cc1,0
19,COc1cccc(-n2c(SCC(=O)N3CCCC3)nc3c([nH]c4ccccc43)c2=O)c1,0
20,CCOC(=O)N1CCN(C(=O)CN2C(=O)COc3ccc(C)cc32)CC1,6
21,O=C(c1ccc(CNc2c(N3CCCC3)c(=O)c2=O)cc1)N1CCc2ccccc2C1,1
22,COc1ccc(Cc2nnc(NC(=O)Cc3cccs3)s2)cc1,0
23,CSc1cccc(NC(=O)C2CCCN2S(=O)(=O)c2ccc3c(c2)CCC(=O)N3)c1 (stereo not drawn),0
24,CC(C)c1nnc(NC(=O)CCC(=O)NCc2ccc3c(c2)OCO3)s1,3
25,Cc1cc(C)c2c(CC(=O)NCc3ccco3)coc2c1,0
26,Cn1c(Cc2ccccc2)nnc1SCC(=O)NC1CCCCC1,0

row,SMILES,inhibition [%]
1,CCCN1CCN(C(=O)c2cn(CC(C)C)c(=O)c3cc(OC)c(OC)cc23)CC1,5
2,CCCN(CCC)C(=O)CC(c1ccc(F)cc1)c1ccco1 (stereo not drawn),1
3,CCOCCCNC(=O)C1CCC(CNS(=O)(=O)c2cccc3nsnc23)CC1 (stereo not drawn),1
4,CCC1CCCCN1CCCNC(=O)c1ccc(CS(=O)(=O)Cc2ccccc2F)o1 (stereo not drawn),4
5,Cc1nc2sc(C(c3cccs3)N3CCC(C(N)=O)CC3)c(O)n2n1 (stereo not drawn),2
6,CCSc1nnc(-c2cccs2)o1,0
7,CCOC(=O)N1CCN(C(=O)CCc2ccc(S(=O)(=O)NCCc3ccccc3)cc2)CC1,3
8,COc1ccccc1N1CCN(Cc2nc(N)nc(Nc3ccc(C)c(Cl)c3)n2)CC1,3
9,O=C1CC(Cc2ccccc2)C(=O)N1CCc1ccc2c(c1)OCO2 (stereo not drawn),3
10,COc1ccc(CCn2c(=N)c(C(=O)NCc3ccco3)cc3c(=O)n4ccccc4nc32)cc1,0
11,O=C1c2cccnc2C(O)N1Cc1ccc(F)cc1 (stereo not drawn),9
12,CCOc1ccccc1NC(=O)N1C2CCCC1CC(NC(=O)C1CC1)C2 (stereo not drawn),6
13,COc1ccc(CCNS(=O)(=O)c2ccc3c(c2)OCCO3)cc1,0
14,Cc1cccc(OCCNC(=O)c2ncn[nH]2)c1,0
15,COc1ccccc1-n1c(SCC(=O)NC(C)(C)C)nnc1-c1ccco1,0
16,COc1ccccc1-n1cnc(N)c1C(C)=O,0
17,CCn1nnnc1SCC(=O)N1CCOCC1,11
18,CCOc1cc(C(=O)Nc2ncccn2)cc(OCC)c1OCC,2
19,CC(=O)Nc1ccc(N2CCN(Cc3ccccc3F)CC2)cc1,0
20,CCOC(=O)c1c(C)c(C(=O)NCCN2CCOCC2)c(C)n1C,4
21,CCSc1oc(-c2cccs2)nc1S(=O)(=O)c1ccccc1,4
22,Cc1ccc2c(c1C)NC(=O)C2(O)CC(=O)c1ccc2c(c1)OCO2 (stereo not drawn),0
23,Cc1ccc(NCc2nnc(SCC(=O)N3CCCCC3)n2CC2CCCO2)c(C)c1 (stereo not drawn),3
24,COc1cccc(OC)c1OCCN1CCN(C(=O)c2ccco2)CC1,0
25,c1ccc(CC2CCN(c3nc4ccccc4n4nnnc34)CC2)cc1,11
